Data as given in PubChem BioAssay AID1376 (SRMLSC, 2008).
Out of some 220,000 compounds screened, about 530 (0.24%) were called active. What follows is part of a selection rich in actives, with near analogues and random picks from the rest. Results with a measured potency or affinity are listed apart. Values without a mark were called inactive. No stated cut-off is given here; in the data, active means inhibition above about 13%; inconclusive means no clear call, values can overlap the other calls; inactive means below that.

molecular target: Bifunctional protein GlmU (Mycobacterium tuberculosis (strain ATCC 25618 / H37Rv)) (UniProt P9WMN3); assay: inhibition of mycobacterial GlmU enzyme – biochemical, glucosamine-1-phosphate acetyltransferase (AID 1376);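 further: 0% = complete reaction with vehicle and 100% = reaction without substrate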; conditions: M. tuberculosis GlmU acetyltransferase enzyme assay; stronger effect = higher value;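 tested at 30 µM in the primary screen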
Sequence (P9WMN3 whole entry, looked up): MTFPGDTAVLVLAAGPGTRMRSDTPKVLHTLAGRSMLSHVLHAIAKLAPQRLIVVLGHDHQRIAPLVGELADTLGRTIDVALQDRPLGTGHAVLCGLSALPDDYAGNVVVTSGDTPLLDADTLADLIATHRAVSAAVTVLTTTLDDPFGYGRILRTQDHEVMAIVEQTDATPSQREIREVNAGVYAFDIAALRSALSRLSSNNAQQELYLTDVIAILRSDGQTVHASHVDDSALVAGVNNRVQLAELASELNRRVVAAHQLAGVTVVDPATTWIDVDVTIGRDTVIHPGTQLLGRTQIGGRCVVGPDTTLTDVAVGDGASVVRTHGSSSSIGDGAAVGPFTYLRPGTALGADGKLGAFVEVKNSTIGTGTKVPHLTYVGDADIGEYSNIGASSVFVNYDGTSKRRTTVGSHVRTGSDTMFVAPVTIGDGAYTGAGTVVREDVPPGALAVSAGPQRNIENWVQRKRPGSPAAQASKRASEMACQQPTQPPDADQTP

Compound	inhibition
Cc1cc2nc(=O)c(/C=C3\C=Nc4ccccc43)c(N)n2o1	-5.38%
Cc1ccc2c(c1)cc(CN(Cc1cccs1)C(=O)c1ccco1)c1nnnn12	-1.3%
O=[N+]([O-])c1cccnc1N1CCCCC1	13.3% (active)
CC(C)Oc1ccc(C2CNC(=O)C2)cc1 (stereo not given)	5.76%
CCOC(=O)C1=C(C)NC(=O)NC1c1c(C)nn(-c2ccccc2)c1Cl (stereo not given)	15.1% (active)
CCN(C(=O)c1cc2c(=O)[nH]c3ccc(C)cc3c2s1)c1cccc(C)c1	0.79%
O=C(OC1Cn2c(=O)ccc(=O)n2C1)c1ccc([N+](=O)[O-])cc1	1.59%
COc1ccccc1OCC(O)Cn1c(Br)nc2c1c(=O)[nH]c(=O)n2C (stereo not given)	13.5% (active)
O=C(CSC1CN(C(c2ccccc2)c2ccccc2)C1)N/N=C/c1ccccc1	1.05%
COc1ccc(C(=O)C2CCCN(C(=O)Cc3c(C)noc3C)C2)cc1OC (stereo not given)	-6.51%
O=C(Nc1ccc(-c2nc3ccccc3[nH]2)cc1)c1ccc(N2C(=O)CCC2=O)cc1	-0.75%
O=C1NC(=O)N(Cc2ccc(F)cc2)C(=O)/C1=C\c1ccc([N+](=O)[O-])s1	6.15%
NS(=O)(=O)c1ccc(NC(=O)CSc2nc3ccccc3[nH]2)cc1	13.4% (active)
O=C(CN1CCN(Cc2ccccc2)CC1)N/N=C/c1cccnc1	1.02%
Cc1cc(C)n2ncc(C(=O)Nc3ccc4c(c3)OCO4)c2n1	1.37%
Cc1ccc(N/C=C(/C#N)c2ccsc2)cc1	1.11%
Cc1cc(N2CCC(C(=O)NC3CC3)CC2)nc(-c2ccccc2)n1	1.37%
CC1CCCCN1CCNC(=O)CN1C(=O)COc2ccccc21 (stereo not given)	-1.43%

Compound	inhibition
Cc1cc(/C=N/NC(=O)c2cccc(F)c2)c(C)n1-c1ccccc1	0.73%
O=C(O)c1cccc(Cn2c(Cl)c(/C=N/NC(=O)c3ccccc3O)sc2=O)c1	5.34%
O=C(COC(=O)c1cccs1)NCC1CCCCC1	-4.05%
CCOC(=O)N1CCC(N(CCN(C)C)C(=S)Nc2ccccc2Cl)CC1	0.75%
c1cc2nncn2nc1N1CCCC1	-1.89%
COC(=O)c1ccc(NC(=O)CCS(=O)(=O)c2ccc(Br)cc2)cc1	3.55%
COc1ccc(OC)c(NC(=O)COC(=O)c2ccc(S(=O)(=O)N3CCOCC3)cc2)c1	14.5% (active)
COC(=O)c1ccccc1NC(=O)CCS(=O)(=O)c1ccc(Br)s1	6.53%
O=[N+]([O-])c1cc(Cl)cc(/C=N/Nc2nc3ccccc3s2)c1O	0.98%
O=C(CSc1ccccc1C(=O)O)NCC1CCCCC1	-4.3%
CC(C)CC(OC(=O)c1ccco1)C(=O)NC1CCCCC1 (stereo not given)	14.8% (active)
Cc1noc(C)c1COC(=O)C(c1ccccc1)c1ccccc1	-2.73%
COc1ccc(S(=O)(=O)N(C)CC(=O)Nc2ccc3c(c2)OCO3)cc1OC	-3.21%
COc1ccc(OCc2nnc(SCC(=O)NNC(=O)c3ccc(C)cc3)n2C)cc1	0.34%
CC(=O)NC(CCS(C)(=O)=O)C(=O)Nc1ccc(Oc2ccccc2)cc1 (stereo not given)	-3.46%
CC(=O)Oc1cccc(N2C(=O)c3ccccc3C2=O)c1	-6.78%
COc1ccccc1CNC(=O)CS(=O)Cc1nc(-c2ccccc2C)oc1C (stereo not given)	-3.21%
